In PubChem BioAssay (NCI):
About 83,000 compounds went through this panel and 20% of them were active in at least one assay; those are over-represented in the sample as a whole.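 Plates (96-well) were seeded with cells, treated with compound at one concentration, and incubated for 48 hours before percent growth was determined.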 Calls of active or inactive are those of the source. The calls were made as follows: active = growth percent below 10; inactive = the rest.

Each molecule was assayed on HL-60(TB) leukemia (assay: NCI-60 one-dose screen, 48 h (100 = growth as untreated, 0 = no growth, -100 = all killed)). Conditions: 10 µM unless noted.
`O=C1c2ccccc2C(=O)c2c1ccc1[nH]c(-c3cccs3)nc21` was tested, and the growth was 93.6% (inactive).
For `CS(=O)(=O)N1CCN(Cc2cc3nc(-c4cccc5[nH]ncc45)nc(N4CCOCC4)c3s2)CC1` (tested in a mixture with another compound), the growth was 5.83% (active).
In the case of `O=c1oc2c(C(F)(F)F)cccc2cc1-c1csc(Nc2ccc(OCCF)cc2)n1`, the growth is reported as -1.08% (active).
With `CN1CCN(c2ccc3nc(-c4[nH]ncc4Nc4ncnc5[nH]ccc45)[nH]c3c2)CC1` the growth was -28.6% (active).
With `Nc1c(-c2nc3ccc(Br)cc3c(=O)[nH]2)nnn1-c1ccccc1` the growth was 103% (inactive).
In the case of `CCOC(=O)c1[nH]c2c(c1C)-c1[nH]c(=O)c(S(=O)(=O)c3ccccc3)cc1SC2`, the growth is reported as 54.7% [100 µM] (inactive).
With `COc1cc2c(cc1NC(=O)C(Cl)Cl)-c1ccc(NC(=O)C(Cl)Cl)cc1C2` the growth was -14.5% (active).
`Cc1nc(Sc2nc3ccc([N+](=O)[O-])cc3s2)sc1C` was tested, and the growth was -41.7% (active).
For `CCc1nc2ccc(Cc3ccc(C(=O)NO)cc3)cc2c(=O)n1CCc1ccccc1`, the growth was -20.3% (active).
For `O=C(Nc1ccccc1)c1ccco1`, the growth was 95.7% (inactive).
With `CC[N+](CC)=c1ccc2nc3c(cc(NCc4ccccc4)c4ccccc43)oc-2c1` the growth was -41.2% (active).
With `O=C(CCCCCCCCC(=O)Nc1cccc(C2=NCCN2)c1)Nc1cccc(C2=NCCN2)c1` the growth was 81.9% (inactive).
With `CCN1CCN(C(=O)[C@]23CC[C@@H](C)[C@H](C)[C@@H]2C2=CC[C@@H]4[C@@]5(C)C/C(=C/c6ccncc6)C(=O)C(C)(C)[C@@H]5CC[C@@]4(C)[C@]2(C)CC3)CC1` the growth was -33.1% (active).
With `COc1ccc([C@@H]2[C@@H](Cl)C(=O)N2c2cc(OC)c(OC)c(OC)c2)cc1C` the growth was -30.3% (active).
`COc1ccc(-c2cc(-c3nnc(SCC(=O)Nc4ccc(/C(C)=N\O)cc4)o3)c3ccccc3n2)cc1` was tested, and the growth was 104% (inactive).
In the case of `Nc1ccc2ccccc2c1-c1c(N)ccc2ccccc12`, the growth is reported as 2.94% (active).
In the case of `COc1ccccc1C(=O)Nc1cccc(-c2cc(=O)c3c(OC)c(OC)c(OC)cc3o2)c1`, the growth is reported as 57.7% (inactive).
In the case of `CN(C[C@@H]1COCCO1)S(=O)(=O)Nc1ccc2ccc3ncc(-c4cnn(C)c4)cc3c(=O)c2c1`, the growth is reported as 48.1% (inactive).
For `Cc1nnc2c(Cc3ccccc3)nc3ccccc3n12`, the growth was 95.7% (inactive).
In the case of `O=S(=O)(NCCCNc1nccc(-n2ccc3cccnc32)n1)c1cccc(C(F)(F)F)c1`, the growth is reported as 109% (inactive).
`Cc1cc(N2CCN(C)CC2)nc(NC2CCCC(Nc3ccnc4cc(Cl)ccc34)C2)n1` (centres undefined) was tested, and the growth was -64.9% (active).
In the case of `C1=C\CCCCN2CC[C@H]3[C@H](CCCC/C=C\CCCN4C[C@@H](CCCCC/1)C[C@@H]3C4)C2`, the growth is reported as -35.5% (active).
`COc1ccc(/C(=C\c2ccccc2)C(=O)O)cc1OC` was tested, and the growth was 112% (inactive).
For `COc1ccccc1-c1ccc2c(N)c(C(=O)c3ccc4c(c3)OCO4)sc2n1`, the growth was 37% (inactive).
`CCOC(=O)CCC[P+](c1ccccc1)(c1ccccc1)c1ccccc1` was tested, and the growth was 37.7% (inactive).
With `Cc1ccc(-c2csc(NC(=O)CCCCl)n2)cc1` the growth was 109% (inactive).
`COc1ccc(N2CCN(c3nc(-c4ccccc4)c(C#N)c(=O)[nH]3)CC2)cc1` was tested, and the growth was 55.2% (inactive).
`C=C[C@@H]1CCC/C=C/[C@@H]2C[C@H](O)C[C@H]2[C@H](O)/C=C/C(=O)O1` was tested, and the growth was 8.25% (active).
`COc1ccc(/C=C/C(=O)c2ccc(Nc3ncnc4ccccc34)cc2)cc1OC` was tested, and the growth was 75.6% (inactive).
In the case of `CN(C)C1=NCCN1`, the growth is reported as 97.9% (inactive).
For `COc1cc(NC(C)CCCN2C(=O)c3ccccc3C2=O)c2nccc(C)c2c1OC` (centres undefined), the growth was 9.5% (active).
`O=C(CCCCCCCCC(=O)N/N=C\c1ccccc1O)N/N=C\c1ccccc1O` was tested, and the growth was 14.8% (inactive).
For `CS(=O)/C(C#N)=C\C=C\c1cccc(Cl)c1` (centres undefined), the growth was -1.97% (active).
With `Cc1ccc2c(n1)C(=O)C(Oc1ccc(Br)cc1)=CC2=O` the growth was 41.1% (inactive).
For `CC(C)[C@H](NC(=O)Cn1cc(C(=O)O)nn1)C(=O)O`, the growth was 123% (inactive).
For `Nc1nc2ccccc2c2c(=O)c3cc(Cl)ccc3sc12`, the growth was 103% (inactive).
In the case of `Cc1c(-c2ccccc2)[nH]c2ccccc12`, the growth is reported as 106% (inactive).
For `Clc1ccc2[nH]cc(-c3cncn3CCc3ccccc3)c2c1`, the growth was 45.1% (inactive).
In the case of `COc1ccc(N2CCN(CC(=O)N3CCN(c4nnc(-c5ccccc5)c(-c5ccccc5)n4)CC3)CC2)cc1`, the growth is reported as -36.3% (active).
